VDR inh – blocks the human vitamin D receptor; P11473; VDR-SRC2-3 peptide fluorescence polarization, 2 h; Potency, µM, hits mostly inhibitors; actives 0.93% (n = 400,000); AID 504847
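Reagent solutions, kept cold and dark, are dispensed first; compounds are then pinned in at 23 nl, plates briefly spun, and incubated 2 h at ambient temperature. Inhibition of VDR–SRC2-3 peptide binding is read by fluorescence polarization.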
GLS inhibitor – blocks human kidney-isoform glutaminase activity; Potency, µM (series often up to 45.5 µM), hits mostly inhibitors; actives 0.21% (n = 410,000); GLS enzymatic activity, qHTS titration
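Compounds were pin-transferred onto hKGA, after which L-glutamine (1 mM solution) and a detection mix of glutamate oxidase, HRP and Amplex Red were added. Initial and 30 min RT fluorescence reads were collected.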
TrxR1 substrate – is turned over as a substrate by rat TrxR1. O89049. purified TrxR1 substrate turnover, NADPH consumption readout. Potency, µM (titrated, usually from 114 µM). actives 0.01% (n = 390,000). AID 588456; note: nearly all actives have a fitted effect of over 50% in size
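Rat TrxR1, dispensed at 90 nM, was prereduced with 400 uM NADPH (final) for 5 min at ~22 deg C, then incubated with compound 15 min before 400 uM selenite. A first-read NADPH fluorescence drop versus no-compound background flagged substrates.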
TrxR1 inh – rat TrxR1 inhibition. O89049. recombinant rTrxR1, NADPH fluorescence consumption, selenite substrate. Potency, µM (series often up to 114 µM), most hits filed as inhibitors. actives 1% (n = 390,000); note: nearly all actives have a fitted effect of over 65% in size
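Rat TrxR1 (90 nM in the dispensed reagent) was pre-reduced with 400 uM NADPH for 5 min at room temperature, then incubated with compound for 15 min. After 400 uM selenite was added, NADPH fluorescence (Ex 340/Em 450 nm) was followed for 8 min.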
GCN5L2 inh – GCN5L2 (KAT2A) acetyltransferase inhibition | Q92830 | GCN5L2 HAT assay, ThioGlo1 CoA-SH fluorescence | Potency, µM (doses to about 58.9 µM), most hits filed as inhibitors | actives 0.21% (n = 390,000) | AID 504327
Target sequence (Q92830 whole entry, looked up): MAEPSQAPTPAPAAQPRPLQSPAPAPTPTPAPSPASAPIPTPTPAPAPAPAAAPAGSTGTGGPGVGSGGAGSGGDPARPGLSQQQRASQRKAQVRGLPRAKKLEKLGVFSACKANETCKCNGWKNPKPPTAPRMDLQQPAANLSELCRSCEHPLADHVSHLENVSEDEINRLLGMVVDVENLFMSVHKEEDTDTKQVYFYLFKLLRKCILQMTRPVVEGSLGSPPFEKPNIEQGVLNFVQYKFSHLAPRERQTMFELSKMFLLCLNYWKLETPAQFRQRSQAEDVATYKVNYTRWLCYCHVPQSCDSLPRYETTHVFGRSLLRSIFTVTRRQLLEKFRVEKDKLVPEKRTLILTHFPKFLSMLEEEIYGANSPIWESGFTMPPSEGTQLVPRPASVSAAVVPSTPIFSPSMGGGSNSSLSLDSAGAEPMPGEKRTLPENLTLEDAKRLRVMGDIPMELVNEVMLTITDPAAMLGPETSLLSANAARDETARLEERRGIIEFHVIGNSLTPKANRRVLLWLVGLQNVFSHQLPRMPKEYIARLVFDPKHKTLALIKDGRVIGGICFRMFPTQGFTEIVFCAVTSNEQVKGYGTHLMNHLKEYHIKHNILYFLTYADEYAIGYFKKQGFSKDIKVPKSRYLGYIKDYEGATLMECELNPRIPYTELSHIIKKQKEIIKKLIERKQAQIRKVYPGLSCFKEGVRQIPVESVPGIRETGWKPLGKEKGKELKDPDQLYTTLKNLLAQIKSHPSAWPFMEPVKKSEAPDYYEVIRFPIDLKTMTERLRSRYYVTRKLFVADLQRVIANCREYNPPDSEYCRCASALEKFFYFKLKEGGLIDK
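Titration-based screen in which CoA formation is detected via maleimide probe ThioGlo1 (50uM) turning fluorescent on thiol reaction; substrates H3(1-25) 75uM and acetyl-CoA 70uM, GCN5L2 20nM, 20 min incubation at room temperature.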
Sfp PPTase inh – Sfp phosphopantetheinyl transferase inhibition; Potency, µM, actives largely listed as inhibitors; Q9F4F7; Biochemical Sfp PPTase activity, qHTS; actives 3.5% (n = 310,000); AID 1490;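 note: the enzyme is Sfp with the accession as filed and its product quenches rhodamine fluorescence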
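Reaction rates are the 30-min fluorescence difference (ex 525, em 598 nm) in wells containing 15 nM Sfp, 5 uM rhodamine-CoA and 12.5 uM BHQ-2-YbbR at pH 7.6 with 10 mM MgCl2.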
Of the large screens only hits and unclear results are named; the others gave an inactive call. Rows were chosen to be rich in hits. Some 3.8% of all compounds tested hit in one or more screens of this group. Calls come from the whole dose curve; as a rule, active = well fitted curve in the direction sought with a large enough effect; inconclusive = small, poorly fitted or top-dose-only effect, or another doubt; inactive = no such curve, though single readings can be large; an effect the other way counts as inactive or inconclusive.

Cc1ccc(C(=O)NC(=S)NNS(=O)(=O)c2ccccc2)cc1	none
COc1ccc(CCNC(=O)c2cc3c(=O)n4ccccc4nc3n2C)cc1	TrxR1 inh inconclusive (no result: Sfp PPTase inh)
COc1cc(NC(=O)CN(C)CCOc2ccccc2)c(C)cc1[N+](=O)[O-]	none
CN(CCC#N)C(=O)COC(=O)c1c2c(nc3ccccc13)/C(=C/c1ccco1)CC2	GLS inhibitor 6.3µM, TrxR1 inh 5.6µM, GCN5L2 inh inconclusive
CCOc1cccc(C(=O)NC(=S)Nc2ccc(N3CCN(CC)CC3)cc2)c1	none
Cc1ccc(SSc2cc(C)ccc2N)c(N)c1	VDR inh 6.31µM, GCN5L2 inh inconclusive (no result: Sfp PPTase inh)
C#CCOCCOCCOCCNc1nc(N2CCN(C(=O)Cn3cc(CCO)nn3)CC2)nc(N2CCN(C(=O)Cn3cc(CC(C)O)nn3)CC2)n1 (stereo not drawn)	none (no result: GCN5L2 inh, Sfp PPTase inh)
FC(F)(F)c1ccc(N2CCN(c3ncnc4c3nnn4Cc3ccccc3)CC2)nc1	none
Cc1ccccc1NC(=S)c1nc2ccccc2[nH]1	none
CC1CCc2nc3ccc(S(=O)(=O)N4CCC(C(=O)NCc5ccccc5Cl)CC4)cc3c(C(=O)O)c2C1 (stereo not drawn)	none
CCc1ccc2[nH]c(=O)c(CN(Cc3ccccc3)Cc3nnnn3C(C)(C)C)cc2c1	none (no result: GLS inhibitor, GCN5L2 inh, Sfp PPTase inh)
Cc1ccc(C(=O)NC(=S)Nc2ccccc2N2CCOCC2)cc1C	TrxR1 inh inconclusive
CC1(C)CC(=O)c2c(oc3cc(O)c(O)cc23)C1	TrxR1 inh inconclusive, Sfp PPTase inh 56µM
Cn1c(SCC(=O)c2ccccc2)nnc1-c1cccc(N)c1	none
CC(C)(C)C(=O)c1sc2nc(-c3cccs3)cc(C(F)(F)F)c2c1N	VDR inh inconclusive, Sfp PPTase inh 22.4µM
CCOC(=O)N1CCN(C(=O)C2CCN(C(=O)c3ccccc3C)CC2)CC1	VDR inh 22.4µM, GLS inhibitor inconclusive, TrxR1 inh 2.51µM (no result: GCN5L2 inh, Sfp PPTase inh)
COc1ccc(S(=O)(=O)N(C)CC(=O)N2CCCCCC2)cc1	VDR inh inconclusive
OC(CN1CCCCC1)Cn1c2ccc(Cl)cc2c2cc(Cl)ccc21 (stereo not drawn)	Sfp PPTase inh 50.1µM
CC1CCCCN1CCNC(=O)c1ccc(Cn2c(SCc3ccccc3)nc3cccnc32)cc1 (stereo not drawn)	none (no result: Sfp PPTase inh)
CCc1ccc(-c2c(C)sc(NC(C)=O)c2C(N)=O)cc1	GCN5L2 inh inconclusive, Sfp PPTase inh 50µM
CCN(CC)c1ccc(/C=C/c2sc3ccccc3[n+]2CCCCI)cc1	TrxR1 inh inconclusive (no result: VDR inh, GLS inhibitor, GCN5L2 inh, Sfp PPTase inh)
Cc1ccccc1-c1nsc(SCC(=O)NCc2ccc3c(c2)OCO3)n1	none
O=c1cc(-c2ccccc2)c2cc(Cl)ccc2[nH]1	none
Cc1ccc(C(=O)CSc2nnc(-c3ccccc3N)n2C)cc1C	none
Cc1cccc(C(=O)N/N=C/C(C)Cc2ccc3c(c2)OCO3)c1 (stereo not drawn)	none
COc1cc2nc(N3CCN(c4cc(C)ccc4C)CC3)nc(N)c2cc1OC	Sfp PPTase inh 79.4µM
Cn1c(=O)c2sccc2n2c(CCCC(=O)Nc3ccc(Oc4ccccc4)cc3)nnc12	none (no result: Sfp PPTase inh)
CCSc1ncc(Cl)c(C(=O)Nc2ccc(S(=O)(=O)Nc3ncccn3)cc2)n1	none
CCNc1ccccc1CP(=O)(c1ccccc1)c1ccccc1O (stereo not drawn)	VDR inh 20µM, TrxR1 inh 50.1µM, Sfp PPTase inh 1.41µM
N#C/C(=C/c1ccc(N2CCOCC2)o1)c1nc2ccccc2[nH]1	Sfp PPTase inh 20µM
CN(C)c1ncc2nc(-c3ccccc3)c(=O)n(C3CC3)c2n1	GCN5L2 inh 22µM (no result: GLS inhibitor, TrxR1 substrate, TrxR1 inh)
Cc1cccc(NCc2ccc(O)c3ncccc23)c1	TrxR1 inh 0.79µM
CN1CCc2c(sc3c2C(=O)NC(c2cccs2)N3)C1 (stereo not drawn)	GLS inhibitor inconclusive
Cc1sc2nc(CN3CCOCC3)[nH]c(=S)c2c1C	Sfp PPTase inh 8.91µM
COc1cc(CN2CCN(Cc3cn(C)c4ccccc34)CC2CCO)cc(OC)c1 (stereo not drawn)	none
O=C1C=CC[C@H](/C=C/C[C@@H](O)C[C@H](O)CCc2ccccc2)O1	VDR inh inconclusive, TrxR1 inh inconclusive (no result: GCN5L2 inh, Sfp PPTase inh)
O=C(O)c1ccc(CSc2nc3ccccc3[nH]2)cc1	GCN5L2 inh inconclusive
O=[N+]([O-])c1ccc(NNC(=S)Nc2ccccc2)cc1	VDR inh 44.7µM, TrxR1 inh inconclusive, Sfp PPTase inh 3.55µM
COc1nccnc1NS(=O)(=O)c1ccc(NC(=S)NC(=O)c2cccc(F)c2)cc1	TrxR1 inh inconclusive
CCCCc1cc(=O)oc2cc(C)cc(OCC(=O)N[C@@H](CSCc3ccccc3)C(=O)O)c12	GCN5L2 inh 1.8µM
CCn1c(/C=C/c2ccc(O)c(O)c2)nc2ccccc2c1=O	Sfp PPTase inh 79.4µM
COC(=O)C1=C(C)Nc2[nH]c(=S)[nH]c(=O)c2C1c1ccc(OC)cc1 (stereo not drawn)	Sfp PPTase inh 39.8µM
CC(Sc1ccsc1[N+](=O)[O-])C(=O)NCc1ccco1 (stereo not drawn)	TrxR1 inh 20µM, Sfp PPTase inh 50.1µM
CCC1(c2ccc(Cl)cc2)NC(=S)N(c2ccc(C)cc2)N1 (stereo not drawn)	VDR inh 79µM, TrxR1 inh inconclusive, Sfp PPTase inh inconclusive
COc1ccc(C2=NN(c3ccc(C(=O)O)cc3)C(c3ccc(OC)c(OC)c3)C2)cc1 (stereo not drawn)	GCN5L2 inh inconclusive
C=CCn1c(SCC(=O)Nc2ccc(N(C)C)cc2)nnc1-c1cccc(C)c1	VDR inh 89.1µM
COc1ccc(NC(=O)c2c(NC(=O)COc3ccccc3)sc3c2CCCCC3)cc1	none (no result: Sfp PPTase inh)
Cc1ccc(NC(=O)CN2C(=O)CSC2=O)cc1	none
OC(COc1ccc2cc(Br)ccc2c1)CN1CCCC1 (stereo not drawn)	Sfp PPTase inh 79.4µM
CCCn1c(SCC(=O)Nc2cc(S(=O)(=O)N3CCOCC3)ccc2Cl)n[nH]c1=O	Sfp PPTase inh inconclusive

Screening data from PubChem BioAssay.
